Shown are actives, neighbours in structure and some others; about 3.4% of the full set was active somewhere.
MEKK2mut PB1 HTS = signal of MEK5 binding to mutant human MEKK2 PB1 domain; bead flow cytometry, Alexa488-MEK5 binding to MEKK2 mutant; percent response, % at 10 µM; 290,000 tested, 0.35% active; AID 1530; in the data active = percent response above about 24%, passing the limit was not always enough
MEKK2 WT-MEK5 = raises or lowers MEK5 binding to wildtype human MEKK2 PB1 domain; Q9Y2U5; binding response (% of control), % at 10 µM; bead flow cytometry, Alexa488-MEK5 binding to MEKK2 WT; actives lie on both sides; AID 1531; 290,000 tested, 1.1% active; in the data active = binding response below about 67% or above about 130%
ANO1 activ = activates or potentiates the mouse TMEM16A chloride channel | AID 623877 | B-score at 10 µM | Q8BHY3 | 340,000 tested, 0.3% active | HEK293 TMEM16A/YFP-H148Q/I152L, iodide quench fluorescence; stronger effect = lower value;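 active = fluorescence-ratio B-score plate-corrected deviation score at least 3 library SD below zero, with starting fluorescence score within 5 deviations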;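 note: channel opened by trigger with iodide after compound preincubation; score built on the fluorescence ratio of max minus min over baseline; more negative score means more quench and so TMEM16A activation or potentiation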
TMEM16A inh = blocks the mouse calcium-activated chloride channel TMEM16A; Q8BHY3; HEK293 TMEM16A/YFP iodide influx fluorescence, ionomycin; normalized B-score (activity score, 25-100; higher = stronger inhibition) at 10 µM; 310,000 tested, 1.2% active;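 active = ratio plate-corrected score three or more library SD toward inhibition, starting fluorescence score within five deviations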;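 note: score derived from kinetic fluorescence span divided by baseline fluorescence per well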
MEKK3 PB1 HTS = MEKK3-MEK5 PB1 interaction, increase or decrease; Q99759; bead-based flow cytometry, Alexa488-MEK5 binding to MEKK3; actives lie on both sides; 0 = blocked by unlabeled MEK5, 100 = vehicle; binding response (% of control), % at 10 µM; 290,000 tested, 1.4% active; AID 1529;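 active = binding response more than 3 SD above or below the average of its plate-row segment, actives on both sides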;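 note: Alexa488 bead fluorescence after subtracting the streptavidin-only scavenger bead signal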
Target sequence (Q99759 whole entry, looked up): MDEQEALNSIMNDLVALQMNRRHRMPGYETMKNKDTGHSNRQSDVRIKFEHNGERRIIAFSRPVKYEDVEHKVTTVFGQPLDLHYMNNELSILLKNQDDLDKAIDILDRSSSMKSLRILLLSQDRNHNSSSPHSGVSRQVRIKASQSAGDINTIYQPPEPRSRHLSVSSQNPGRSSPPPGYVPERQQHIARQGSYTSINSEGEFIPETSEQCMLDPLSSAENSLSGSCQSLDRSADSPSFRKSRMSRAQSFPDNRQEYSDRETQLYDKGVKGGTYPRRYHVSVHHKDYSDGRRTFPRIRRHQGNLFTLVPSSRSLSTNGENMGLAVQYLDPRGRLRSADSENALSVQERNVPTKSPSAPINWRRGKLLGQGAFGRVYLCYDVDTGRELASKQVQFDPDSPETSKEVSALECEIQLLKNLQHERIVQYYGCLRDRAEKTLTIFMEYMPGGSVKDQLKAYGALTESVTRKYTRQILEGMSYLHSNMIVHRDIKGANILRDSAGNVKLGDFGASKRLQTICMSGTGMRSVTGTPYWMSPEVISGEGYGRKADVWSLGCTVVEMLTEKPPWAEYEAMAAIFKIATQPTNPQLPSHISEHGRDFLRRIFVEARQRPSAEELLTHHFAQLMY
NTR1 agonist = NTR1 (human) agonism; P30989; NTR1-U2OS beta-arrestin-GFP spot imaging, agonist mode; activation, % at 20 µM; 330,000 tested, 0.17% active; AID 493036;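 active = activation at or above 40% of the spot to cytoplasm intensity ratio, with at least 20 cells analyzed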;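 note: 0% = DMSO without peptide and 100% = 100 nM NTR1 peptide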
MEKK2wt confirm = raises or lowers MEK5 binding to wildtype human MEKK2, retest; shares compounds with MEKK3 PB1 HTS; bead flow cytometry, Alexa488-MEK5 binding to MEKK2 WT; actives lie on both sides; binding response (% of control), % at 10 µM; 5,900 tested, 2.4% active; in the data active = binding response below about 16% or above about 210%; inactive = in between
MEKK2mut-MEK5 = signal of MEK5 binding to mutant human MEKK2, retest; shares compounds with MEKK3 PB1 HTS; AID 1893; percent response, % at 10 µM; bead flow cytometry, Alexa488-MEK5 binding to MEKK2 mutant; 5,900 tested, 2% active; in the data active = percent response mostly above about 71%, no sharp cut-off; inactive = mostly below about 38%;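 note: higher means compound restores mutant binding toward wildtype level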
MEKK3-MEK5 inh = MEKK3-MEK5 PB1 inhibition, single concentration confirmation; shares compounds with MEKK3 PB1 HTS; bead flow cytometry, Alexa488-MEK5 binding to MEKK3; stronger effect = lower value; binding response (% of control), % at 10 µM; 5,900 tested, 1.8% active; AID 1894;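 active = binding response below 72% of control, or above a set upper limit, though filed actives all read lower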;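 note: 100% = DMSO only wells and 0% = binding blocked by excess unlabeled MEK5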
The depositor's hits bear a star; i = inactive; . = no result given; [ ] = dose if it differs, or a comment.

SMILES	MEKK2mut PB1 HTS	MEKK2 WT-MEK5	ANO1 activ	TMEM16A inh	MEKK3 PB1 HTS	NTR1 agonist	MEKK2wt confirm	MEKK2mut-MEK5	MEKK3-MEK5 inh
Cc1ccc(NC(=O)CSc2nnc(COc3ccc(C#N)cc3)n2-c2ccccc2)cc1C	-16.0	1.0*[inhibitor]	i	i	1.0*[inhibitor]	1.6	99.0	-4.0	95.0
CCCn1c(=NC(=O)c2ccco2)c(C(=O)OCC)cc2c(=O)n3ccccc3nc21	-26.0	-2.0*[inhibitor]	i	i	2.0*[inhibitor]	4.8	93.0	-14.0	93.0
CC(C)n1cc(C(=O)N2CCCC(Nc3ccc(F)c(F)c3)C2)cn1 (stereo unspecified)	-6.0	96.0	i	i	96.0	1.5	.	.	.
O=C(CC1NC(=O)NC1=O)Nc1ccc(Cl)cc1 (stereo unspecified)	-3.0	97.0	i	i	99.0	7.8	.	.	.
Cc1ccc(OCCC(=O)N2CCN(c3ccc(O)cc3)CC2)cc1	2.0	100.0	i	i	99.0	0.7	.	.	.
Cc1ccc(OCCNC(=O)c2ccccc2OCc2c(C)noc2C)cc1	.	.	i	.	.	2.5	.	.	.
CC(C)C(NS(=O)(=O)c1c(Cl)cccc1Cl)C(=O)OCC(=O)c1c[nH]c2ccccc12 (stereo unspecified)	76.0*	-2.0*	i	i	77.0	5.0	105.0	9.0	102.0
COc1cccc(-n2cc(CN(C)Cc3nc(Cc4cccc(F)c4)no3)cn2)c1	-3.0	107.0	i	i	102.0	-0.9	.	.	.
O=C(NCCN1CCCCCC1)c1ccc(N2CCCC2=O)cc1	9.0	145.0*	i	i	101.0	-1.1	127.0	20.0	103.0
O=c1nc(-c2ccccc2)cc(C(F)(F)F)[nH]1	-5.0	96.0	i	i	95.0	0.6	.	.	.
Cc1cc(=O)oc2c(C)c(OCC(=O)N3CCN(c4cccc(Cl)c4)CC3)ccc12	-2.0	101.0	i	i	99.0	4.0	.	.	.
Cc1ccc(NC(=O)CCC(=O)NNC(=O)/C=C/C(=O)O)c(C)c1	1.0	98.0	i	i	99.0	-0.2	.	.	.
CC(=O)N1CCN(c2ccc(NC(=O)c3cccc(OCc4ccccc4)c3)cc2)CC1	-3.0	92.0	i	i	94.0	1.7	.	.	.
CCc1ccc(OCCCCN(C)Cc2ccccc2)cc1	3.0	122.0	i	i	108.0	2.8	.	.	.
O=C(COc1ccccc1)N1CCN(c2ccc([N+](=O)[O-])c(N3CCCCC3)c2)CC1	2.0	106.0	i	i	104.0	3.1	.	.	.
CO/N=C/c1ccc(Oc2ccc(C)cc2)nc1	26.0*	114.0	i	i	111.0	0.0	98.0	-3.0	100.0
COc1ccc(S(=O)(=O)N2CCC(C(=O)NCCc3ccc4c(c3)OCO4)CC2)cc1	-26.0	56.0	i	i	48.0*[inhibitor]	2.0	106.0	-1.0	102.0
CC1CC(C)CN(CCCNC(=O)C2CCN(S(=O)(=O)N3CCCCC3)CC2)C1 (stereo unspecified)	10.0	118.0	i	i	123.0*	1.0	109.0	15.0	108.0
CCCP(=O)(CCC)CCP(=O)(c1ccccc1)c1ccccc1	0.0	96.0	i	i	63.0*[inhibitor]	1.3	97.0	-4.0	94.0
c1ccc(CNc2nc(-c3ccccc3)nc3ccccc23)cc1	4.0	108.0	i	i	105.0	15.7	.	.	.
Cc1ccc(Oc2nc3ccccn3c(=O)c2/C=C(\C#N)C(=O)Nc2c(C)n(C)n(-c3ccccc3)c2=O)c(C)c1	-1.0	97.0	i	i	74.0*[inhibitor]	-0.1	111.0	16.0	104.0
CCN(CC)CCCCN1c2ccccc2Sc2ccccc21	12.0	136.0*	i	i	109.0	1.2	138.0	26.0	109.0

Bioassay records from PubChem.
